Bioassay records: PubChem, National Center for Advancing Translational Sciences (NCATS)
HCMV inh: inhibitors of human cytomegalovirus; HFF cells, HCMV-luciferase reporter, 72 h; stronger effect = lower value; activity change, negative = inhibition, % at 57.5 µM; hit rate 4.5% among 410,000; AID 1259415; in the data active means activity change below about -60%; inconclusive means no clear call, values can overlap the other calls; inactive means above about -39%; further: on the % scale 0 is the no-effect control and ±100 the full control effect
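Luciferase read-out from HCMV-luciferase-infected HFFs (MOI 1 PFU/cell) 72 h post infection at 37C; compounds added after 16 h cell attachment; activity normalized between buffer-only basal and Salinomycin (10uM) inhibitor controls.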
Marburg entry inh: inhibitors of Marburg virus binding or cell entry; Potency, µM (series often up to 37.8 µM), for inactives: at the top dose activity change, negative = inhibition, actives largely listed as inhibitors; Marburg virus pseudotyped entry inhibition, cell reporter; hit rate 1.8% among 300,000; calls by dose curve; tested in HEK293 cells; further: potency means the concentration at half of the fitted maximal effect; on the % scale 0 is the no-effect control and ±100 the full control effect
Lassa entry inh: blocks Lassa virus binding to or entry into cells. AID 540256. hit rate 1.2% among 300,000. Lassa virus pseudotype entry inhibition, cell reporter. Potency, µM (top dose mostly 37.9 µM), for inactives: at the top dose activity change, negative = inhibition, actives largely listed as inhibitors; calls by dose curve; tested in HEK293 cells; further: potency means the concentration at half of the fitted maximal effect; on the % scale 0 is the no-effect control and ±100 the full control effect; nearly all actives have a fitted effect of over 50% in size
HCV inh: blocks hepatitis C virus | Huh7.5.1 HCVcc-Cre infection, luciferase reporter, 44 h | Potency, µM (series often up to 41.8 µM), without a hit: at the highest dose activity change, negative = inhibition, hits mostly inhibitors | hit rate 3.4% among 340,000; active means well fitted inhibition curve with a large enough effect; inconclusive means small, poorly fitted or top-dose-only effect, or another doubt; inactive means no such curve, though single readings can be large or run the other way; further: potency means the concentration at half of the fitted maximal effect; on the % scale 0 is the no-effect control and ±100 the full control effect
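Seed cells (1,000/well) for 4 h; treat with compound and infect with HCVcc-Cre, moi about 0.5. Incubate 44 h, then detect luciferase activity.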
SARS PLpro yeast: blocks SARS-CoV papain-like protease in a yeast assay; hit rate 0.19% among 330,000; S. cerevisiae expressing SARS-CoV PLpro, growth rescue; Potency, µM (series often up to 32.9 µM), inactives show at the highest dose activity, positive = growth rescue, most hits filed as activators; calls by dose curve; further: potency means the concentration at half of the fitted maximal effect; 0% is about no effect; nearly all actives have a fitted effect of over 55% in size
FMDV antiviral: foot and mouth disease virus antiviral activity | hit rate 1.2% among 410,000 | FMDV antiviral cell-based qHTS | Potency, µM (doses to about 57.9 µM), for inactives: at the top dose activity change, negative = inhibition, usual class: inhibitors; calls by dose curve; tested in HEK293T cells; further: read-out not given here; potency means the concentration at half of the fitted maximal effect; on the % scale 0 is the no-effect control and ±100 the full control effect; nearly all actives have a fitted effect of over 45% in size
* marks the source's active call; other numbers are inactive results; ? = inconclusive; · = no result given; [ ] = dose if it differs, or a comment. Most compounds without a hit are left out; they make up all but 8% or so of the library.

SMILES	HCMV inh	Marburg entry inh	Lassa entry inh	HCV inh	SARS PLpro yeast	FMDV antiviral
COc1ccccc1C1CN(Cc2cccc(C)n2)Cc2ccccc2O1 (stereo unspecified)	·	·	·	·	·	0.0%
CC(=O)NC(c1ccc(C)cc1)c1cc([N+](=O)[O-])c2cccnc2c1O (stereo unspecified)	-98.9*	?	?	?	6.3%	0.0%
COc1cccc2c1C(=O)c1c(O)c3c(c(O)c1C2=O)CC(O)(C(C)=O)CC3OC1CC(O)C(O)C(C)O1 (stereo unspecified)	-100.7*	1.41µM*	?	?	·	-6.6%
COc1ccc(NC(=O)CSc2ncccc2C(=O)OC(C)C)cc1OC	-87.4*	?	?	7.94µM*	-1.7%	?
O=C(Nc1ccc(Oc2cccnc2)cc1)C1CCN(Cc2ccc(F)cc2)CC1	-24.5	?	?	?	-1.9%	0.0%
COC(=O)c1ccc2nc(-c3ccc(C)cc3)c(CC(C)(C)C)n2c1	1.9	·	·	·	·	·
CCN(CC)S(=O)(=O)c1cc(C(=O)Nc2cccnc2)ccc1Cl	-21.3	4.3%	15.1%	?	5.2%	?
O=C(Cn1cc(C(=O)c2ccco2)c2ccccc21)Nc1ccccc1F	-74.7*	-3.1%[46.1 µM]	0.0%	-21.1%	-0.8%	-24.0%
Cc1cccc(-n2cc(-c3ccccc3)c3c(N4CCOCC4)ncnc32)c1	-18.1	?	?	3.16µM*	-5.8%	?
Oc1cc(-c2ccncc2)cc2cccnc12	-96.9*	·	·	·	4.2%	-5.0%
COc1cc(/C=N/NC(=O)c2cc(-c3ccccc3OC(C)C)nc3ccccc23)ccc1O	-20.9	4.61µM*	5.8µM*	-12.4%	-2.1%	?
COC(=O)c1cc(OC)c(OC)cc1NCC(=O)Nc1cccc(C(F)(F)F)c1	?	10.3µM*	-11.0%	?	-15.7%	?
Oc1cc2c(cc1O)[C@H]1c3ccccc3CN[C@@H]1CC2	·	·	·	·	4.1%	·
COCCCNC(=O)Cn1nc(N2CCN(c3ccccc3)CC2)ccc1=O	-13.4	·	17.3%[46.1 µM]	·	·	-10.0%
COc1ccc(NC(=O)c2cc(-c3cc(F)ccc3OC(C)C)n[nH]2)c(C)c1	?	·	·	·	·	-20.8%
O=C(CCC(=O)Nc1ccc(Cl)cc1Cl)N/N=C/c1ccc([N+](=O)[O-])o1	-76.8*	?	?	?	-2.4%	-25.4%
CC(=O)OC[C@H]1O[C@@H](ON=C2C[C@@H](O)[C@@H](O)[C@@H]3[C@H]4C(=O)N(Cc5ccccc5)C(=O)[C@@H]4CC[C@@H]23)[C@H](OC(C)=O)[C@@H](OC(C)=O)[C@H]1OC(C)=O	·	-9.1%[14.2 µM]	?	·	·	·
CN(c1ccc(OCC(=O)N2CCCC2)cc1)S(=O)(=O)c1ccc(Cl)cc1	0.9	·	·	10.8%	1.6%	-16.8%
CCN1/C(=C/c2ccc3ccccc3[n+]2CCCS(=O)(=O)[O-])C=Cc2cc(C)ccc21	-33.6	23.1%[46.1 µM]	14.1%[46.1 µM]	20.8%	-2.2%	?
C#CCSc1nc2sc3c(c2c(=O)n1-c1cccc(OC)c1)CCN(C(C)=O)C3	-30.0	1.1%[46.1 µM]	?	·	·	-11.6%
CCNC(=O)COc1cccc(C(=O)NCc2ccccc2)c1	9.6	?	14.8%	9.6%	14.4%	-14.8%
COc1ccc(C(=O)Nc2ccnn2C2CCN(C(C)CSC)CC2)cc1 (stereo unspecified)	-29.9	·	·	-3.0%	4.5%	11.9%
FC(F)(F)c1cccc(-c2nnc(-c3ccccc3)c(N3CCOCC3)n2)c1	-32.8	-26.1%	-6.0%	10µM*	-6.9%	0.0%
COc1cc(OC)c2c(-c3cccc(-c4ccc(N(C)C)cc4)c3)cc(=O)oc2c1	-72.6*	·	·	?	-1.6%	-6.2%
Cc1ccc(NC(=O)c2ccc(OCc3c(C)noc3C)cc2)nc1	?	·	·	11.2µM*	-6.2%	?
CCOC(=O)c1c(C)[nH]c(CCC(=O)Nc2cc(Cl)ccc2OC)c1C	-12.9	·	?	·	·	-25.1%
COc1ccc(-c2nc(SCC(=O)NC(C)CCc3ccccc3)n[nH]2)cc1 (stereo unspecified)	-89.1*	·	?	·	·	?
